Compounds with a hit are over-represented: about 15% of the library has one in this group of screens.
SARS PLpro yeast: inhibitors of SARS-CoV papain-like protease in yeast; S. cerevisiae expressing SARS-CoV PLpro, growth rescue; Potency, µM (titrated, usually from 32.9 µM), without a hit: top-dose activity, positive = growth rescue, actives largely listed as activators; 330,000 compounds, 0.19% hits; AID 485353; calls by dose curve; also: potency is read from the fitted curve at half-maximal effect; 0% is about no effect; nearly all actives have a fitted effect of over 55% in size
Sm TGR inh: S. mansoni TGR enzyme inhibition. Potency, µM (doses to about 114 µM), without a hit: at the top dose activity change, negative = inhibition, hits mostly inhibitors. 360,000 compounds, 3% hits. purified TGR, DTNB reduction, TNB absorbance 405 nm; also: potency is read from the fitted curve at half-maximal effect; % is scaled to controls: 0 for no effect and ±100 for the full control effect; nearly all actives have a fitted effect of over 60% in size
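First, TGR (20 nM dispensed) and NADPH were mixed with compound. Second, a 15 min room-temperature incubation followed. Third, further NADPH and then DTNB were added to start the reaction. Finally, TNB absorbance was monitored kinetically.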
Pf growth 48h: P. falciparum growth inhibition at 48 hours (one generation); P. falciparum luciferase growth in erythrocytes, 48 h; 310,000 compounds, 5.9% hits; Potency, µM (titrated, usually from 28.7 µM), inactives show top-dose activity change, negative = inhibition, most hits filed as inhibitors; AID 504832; also: potency is read from the fitted curve at half-maximal effect; % is scaled to controls: 0 for no effect and ±100 for the full control effect
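In quantitative HTS format, infected erythrocytes bearing luciferase-reporter parasites were treated for a single generation at 37 C. Luminescence after adding detection reagent served as the growth measure.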
HCMV antiviral: human cytomegalovirus inhibition; HFF cells, HCMV-luciferase reporter, 72 h; stronger effect = lower value; AID 1259415; activity change, negative = inhibition, % at 57.5 µM; 410,000 compounds, 4.5% hits; in the data active = activity change below about -60%; inconclusive = no clear call, values can overlap the other calls; inactive = above about -39%; also: % is scaled to controls: 0 for no effect and ±100 for the full control effect
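HFF cells seeded 16 h at 37C, treated with compounds, infected with luciferase-reporter HCMV at MOI 1 PFU/cell; luciferase read at 72 h post infection, normalized to buffer-only and Salinomycin controls.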
Pf growth 96h: inhibits malaria parasite growth, 96 h | P. falciparum luciferase reporter growth, 96 h | Potency, µM (top dose mostly 28.7 µM), without a hit: at the top dose activity change, negative = inhibition, usual class: inhibitors | 320,000 compounds, 6.9% hits | AID 504834; also: potency is read from the fitted curve at half-maximal effect; % is scaled to controls: 0 for no effect and ±100 for the full control effect
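P. falciparum expressing integrated firefly luciferase, in erythrocytes at 2% hematocrit, 0.05% parasitemia, incubated with compounds 96 h at 37 C, 5% CO2. Growth inhibition read as loss of luminescence; two-generation exposure targets delayed-death apicoplast inhibitors.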
HCV inhibitor: blocks hepatitis C virus; 340,000 compounds, 3.4% hits; Potency, µM (doses to about 41.8 µM), without a hit: at the top dose activity change, negative = inhibition, usual class: inhibitors; Huh7.5.1 HCVcc-Cre infection, luciferase reporter, 44 h; also: potency is read from the fitted curve at half-maximal effect; % is scaled to controls: 0 for no effect and ±100 for the full control effect
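Compounds are dispensed onto cells plated 4 h earlier at 1,000 per well, with HCVcc-Cre virus (about 0.5 moi) added next. Following 44 h of culture, luminescent signal is measured for 15 sec after 15 min with substrate at room temperature.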
Starred values were filed as active, the others as inactive; ? = inconclusive; / = no result shown. Unless noted, calls follow the shape of the dose curve; as a rule, active = well fitted curve in the direction sought with a large enough effect; inconclusive = small, poorly fitted or top-dose-only effect, or another doubt; inactive = no such curve, though single readings can be large; an effect the other way counts as inactive or inconclusive.

SMILES	SARS PLpro yeast	Sm TGR inh	Pf growth 48h	HCMV antiviral	Pf growth 96h	HCV inhibitor
CCCCc1ccc(NC(=O)CSc2nc(=O)n(CCN3CCOCC3)c3c2CCC3)cc1	1%	-11%	-59%	-14	?	?
Cc1ccc(S(=O)(=O)N2CCN(Cc3ccccc3)CC2)c(C)c1N(C)S(=O)(=O)c1ccccc1	-9%	10%	?	-81*	368%	?
Cn1c(SCC(=O)OCc2ccccc2)nnc1-c1ccco1	0%	?	/	21	?	10%
CCn1nc(C(=O)Nc2nc3ccc(C)cc3s2)c2ccccc2c1=O	-2%	-5%	19%	-24	/	32µM*
COc1ccc2cc3cc(C(=O)NCc4cccs4)oc3nc2c1	-11%	1%	5.9µM*	-20	-6%	-19%
CCCC1=Nc2cc(C(=O)N3CCC(C(=O)OCC)CC3)ccc2Sc2ccccc21	-4%	7%	8.3µM*	-39	9.3µM*	?
COc1ccc(Cl)cc1NC(=S)N(Cc1cccnc1)Cc1ccco1	-7%	-1%	10µM*	-34	-8%	?
CC1Cc2ccccc2N1S(=O)(=O)c1ccc2c(c1)n(C)c(=O)c(=O)n2C (stereo not drawn)	2%	3%	9.3µM*	-36	?	13%
COc1ccc(-c2nnc(SCC(=O)Nc3ccc(Cl)cc3)s2)cc1	/	0%	/	24	/	/
COCCN(CCOc1cc(C)cc(C)c1)Cc1ccc(Cl)cc1	-1%	2%	?	?	?	6%
COc1ccc(/C=N\N=C(N)N)cc1	1%	7%	?	?	7%	?
O=C(CN(c1cccc(C(F)(F)F)c1)S(=O)(=O)c1ccc(Cl)c([N+](=O)[O-])c1)NCc1ccc(F)cc1	4%	?	?	60	15µM*	?
CCOC(=O)c1c(C)[nH]c(C(=O)OCc2ccc(C)cc2)c1C	/	/	/	-2	/	?
CCCCCOP(=O)(c1ccccc1)c1ccccc1	-1%	0%	12µM*	48	9.3µM*	-12%
COc1cnc(-c2ccccn2)nc1Sc1ccccc1Cl	-23%	7%	?	-98*	?	?
Cc1cccc(C(=O)Nc2nnc(S(=O)(=O)N3CCCc4ccccc43)s2)c1	/	1%	/	4	/	/
Cc1ccc(N=C2NC(=O)/C(=C/C=C/c3ccco3)S2)cc1	-22%	45µM*	?	84	?	-4%
Cc1ccc(S(=O)(=O)N2CCN(c3nc(C)nc4sc(C)c(C)c34)CC2)cc1	0%	-2%	23%	/	-13%	6%
Cn1c(CNC(=O)CNC(=O)Cc2ccc(F)cc2)cc(=O)n(C)c1=O	6%	4%	9%	-29	27%	14%
Cn1c(=O)c2c(nc(NCCc3ccccc3)n2Cc2ccc(Cl)cc2)n(C)c1=O	/	-3%	/	-82*	/	/
CCN(CC)S(=O)(=O)c1ccc(C)c(C)c1	0%	2%	/	-11	?	17%
c1ccc(-c2nc(N3CCOCC3)c3ccccc3n2)nc1	-1%	3%	7.4µM*	?	?	?
CCCCc1cc(=O)oc2c(C)c(OCC(=O)NCC3CCC(C(=O)O)CC3)ccc12 (stereo not drawn)	13%	10%	40%	10	10µM*	-77%
COc1ccc(N2CC(C)(C)C[C@@H]2/C=C/C(=O)OC(C)(C)C)cc1	/	/	/	-13	/	/
O=C1C=CC(=O)N1	/	0.89µM*	0%	?	-5%	?
O=C(O)c1cn(C2CCCCC2)c2ccccc2c1=O	0%	-1%	?	22	-19%	0%
Cc1ccccc1Nc1nc(N)nc(CCl)n1	0%	?	?	-101*	5.2µM*	1.3µM*
Cc1onc(-c2ccccc2Cl)c1-c1nc(-c2ccncc2)no1	-23%	3%	/	?	12µM*	?
COc1ccc(NC(=O)CN(C2CCCCC2)S(C)(=O)=O)cc1Cl	-6%	0%	/	-73*	32%	-26%

Bioassay records deposited in PubChem BioAssay by National Center for Advancing Translational Sciences (NCATS).
